# Compounds with a hit are over-represented: about 2.1% of the library has one in this group of screens.
# NFkB transloc inh = blocks IL-1B driven NFkB nuclear translocation in HUVEC cells; HUVEC IL-1B NFkB p65 nuclear translocation imaging; inhibition, % at 2 µM; 94,000 tested, 0.43% active; AID 796;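 active = inhibition above about 30% together with a positive call from visual inspection of the well image, limit read from the data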;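 note: nuclear over cytoplasmic p65 intensity ratio measured by imaging; 0% = IL-1B stimulated DMSO wells and 100% = unstimulated DMSO wells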
# IL1B NFkB pot = enhances IL-1B driven NFkB nuclear translocation; activation, % at 2 µM; HUVEC IL-1B NFkB p65 nuclear translocation imaging; 94,000 tested, 0.3% active; AID 819;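 active = activation above 40%, about the mean plus 3 SD, also judged a hit on visual image review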;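 note: percent activation is computed from the nuclear over cytoplasmic p65 intensity ratio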
# IL1B cytotox = HUVEC cytotoxicity counter-screen, IL-1B stimulated. AID 845. cell count reduction, % at 2 µM. 94,000 tested, 0.41% active. HUVEC cell count loss, Hoechst imaging;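 active = cell count reduction more than 3 SD above the screen-wide mean, cut at about 70% in these data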;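 note: normalized per plate to untreated control cells as the no-loss baseline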
# Measles CPE = protection of cells from measles virus; Measles virus-infected cells, CPE protection, absorbance; protection (pct of control), % at 4 µM; 140,000 tested, 1.5% active; AID 841; in the data active = protection mostly above about 24%, no sharp cut-off; inactive = mostly below about 26%
# Active calls of the source: *; ? = inconclusive; . = not tested or not shown.
SMILES,NFkB transloc inh,IL1B NFkB pot,IL1B cytotox,Measles CPE
CCC(COC(=O)Nc1cccc(C)c1C)NC(=O)OCC(C)C (stereo not given),31*,-31,3,5
Cn1c(C(=O)N2COCC2(C)C)cc2c(=O)n3ccccc3nc21,.,.,.,22*
Cn1cc(/C=N/n2cnc3scc(-c4ccc(Cl)cc4)c3c2=O)c2ccccc21,37*,-37,57,4
COc1ccc(NC(=O)CSc2nc3c(c(=O)n2-c2ccccc2OC)SCC3)cc1,21,-21,-13,21
CC(C)(C)n1nc2c(c1NC(=O)c1ccc(S(=O)(=O)N3CCCCC3)cc1)CS(=O)C2 (stereo not given),9,-9,-10,44*
COc1nccnc1NS(=O)(=O)c1ccc(NC(=S)NC(=O)c2ccc(F)cc2)cc1,.,.,.,34*
O=C(NN1C(=O)C2C3C=CC(C3)[C@H]2C1=O)c1cccnc1 (stereo not given in full),.,.,.,13
CC(C)c1ccc(C(=O)NNC(=O)C2CC=CCC2C(=O)O)cc1 (stereo not given),.,.,.,29*
Cc1ccc(-c2nn(-c3ccccc3)cc2CN(Cc2ccccc2)C(=O)c2ccco2)o1,-46,46*,11,12
Cc1onc(-c2ccccc2Cl)c1C(=O)NCc1cccs1,-37,37,-40,3
CC(=O)NCCCNc1ccc([N+](=O)[O-])cc1,.,.,.,6
Cc1csc(NC(=O)c2cc3c(C)nn(Cc4ccccc4Cl)c3s2)n1,.,.,.,3
COc1ccc(-c2oc(/N=C/N3CCOCC3)c(C#N)c2-c2ccc(OC)cc2)cc1,0,0,-28,2
Cc1cc(Cl)c(S(=O)(=O)N2CCSCC2)cc1OCC(N)=O,-1,1,75*,1
Cc1ccccc1-c1nc(S(=O)(=O)c2ccc(Br)cc2)c(NCc2cccnc2)o1,11,-11,-13,1
COC(=O)c1cc(NC2c3ccccc3C(=O)N2CCN2CCOCC2)cc(C(=O)OC)c1 (stereo not given),-11,11,12,15
CCn1c(Sc2nc(C)nc3scc(-c4cccs4)c23)n[nH]c1=O,-6,6,2,21
COc1cccc(S(=O)(=O)N2CCN(c3ccccc3F)CC2)c1,-4,4,13,34*
O=C(NNS(=O)(=O)c1ccc2ccccc2c1)NC1CCCCC1,.,.,.,52*
O=C1c2ccccc2C(=O)N1CCc1csc(-c2ccccc2)n1,-3,3,3,39*
CN(C)c1ccnc(Oc2ccc(C(C)(C)C)cc2)c1C#N,-18,18,-42,3
Cc1ncsc1CCSc1n[nH]c(=O)n1-c1ccccc1,-1,1,-160,3
COc1cc(OC)c(NC(=O)Cn2cccc2)cc1Cl,1,-1,14,36
CCOc1ccc(CNC(=O)c2cc3oc4ccccc4c3n2C)cc1,7,-7,-5,89*
O=C(O)CC/C(=C\c1cc([N+](=O)[O-])ccc1Cl)c1nc2ccccc2s1,.,.,.,13
SMILES,NFkB transloc inh,IL1B NFkB pot,IL1B cytotox,Measles CPE
CCCOc1ccccc1NC(=O)/C=C/C(N)=O,.,.,.,2
O=[N+]([O-])c1cccc(C2=NCCC(c3ccccc3)O2)c1 (stereo not given),.,.,.,8
Cc1c(NC(=O)CSc2nnc3c4ccccc4n(CCc4ccccc4)c3n2)c(=O)n(-c2ccccc2)n1C,0,0,24,37*
C/C(O)=C\c1nc2ccccc2oc1=O,-15,15,-35,28*
CN(Cc1ccccc1)S(=O)(=O)c1ccc(S(=O)(=O)N2CCN(CCC#N)CC2)cc1,-62,?,-26,.
Cc1nnc(SCCn2c(N3CC(C)CC(C)C3)nc3c2c(=O)[nH]c(=O)n3C)s1 (stereo not given),-15,15,16,3
Cc1ccc2c(c1)N(CC(=O)NCc1cccs1)C(=O)CO2,.,.,.,22
CS(=O)(=O)N1CCN(C(=O)C2c3ccccc3Oc3ccccc32)CC1,-8,8,-45,67*
Cc1cc(N2CCC(C)CC2)nc2cccc(O)c12,11,-11,1,4
COc1ccc(NC(=O)C2CCCN2S(=O)(=O)c2cccc3cccnc23)c(OC)c1 (stereo not given),-75,75*,-11,20
Cn1c2ccccc2c2nn(-c3ccccc3)c(=O)cc21,.,.,.,5
Cc1nc(-c2coc3c(CN(C)C)c(O)ccc3c2=O)cs1,-12,13,0,35*
COc1ccc(CCNCc2csc3nc4ccccc4n23)cc1OC,-11,11,-55,3
COc1ccccc1C1/C(=C(/O)c2ccccc2)C(=O)C(=O)N1CC(C)O (stereo not given),10,-10,-19,4
O=C(N/N=C/c1ccccc1)c1ccc(N2CCOCC2)c([N+](=O)[O-])c1,.,.,.,20*
COCc1cc(C)n(CC(=O)Nc2ccc(Cl)cc2Cl)c(=O)c1C#N,-41,41*,-2,2
CCNc1nc(NC(C)C)nc(NS(=O)(=O)c2ccc(N)cc2)n1,-16,16,5,19
Cc1ccc2occ(/C=N/NC(N)=S)c(=O)c2c1,.,.,.,30*
Cc1ccc(NC(=O)CCC(=O)NNC(=O)COc2ccccc2)c(C)c1,.,.,.,11
CCCOC(=O)NC(CC)COC(=O)Nc1cccc(C)c1C (stereo not given),-4,4,8,16
CN(C)CCCN(C(=O)c1cccs1)c1nc(-c2ccccc2)cs1,4,-4,-5,40*
CC(=O)N1CCc2cc(S(=O)(=O)NCCN3CCC(C)CC3)ccc21,-3,3,15,38*
COc1ccc(-c2nn(-c3ccccc3)cc2CNC(=O)c2cccc([N+](=O)[O-])c2)cc1,.,.,.,21
Cc1ccnc2nc(C(=O)OCC(=O)NCCc3ccccc3)nn12,.,.,.,3
CC(=O)c1ccc(NC(=O)C(C)OC(=O)c2ccc(NS(=O)(=O)c3ccc(F)c(F)c3)cc2)cc1 (stereo not given),.,.,.,25
SMILES,NFkB transloc inh,IL1B NFkB pot,IL1B cytotox,Measles CPE
O=C1c2ccccc2C(=O)N1CC1CCCO1 (stereo not given),-17,17,-19,4
CC(C)(C)NC(=O)COC(=O)c1cncc(Br)c1,-2,2,-11,15
Cc1ccc(-c2cc(N)n(-c3ccccc3)n2)cc1,67*,-67,-18,4
Cc1ccc(-c2csc(NC(=O)c3ccc4c(=O)n5c(nc4c3)CCCCC5)n2)cc1,.,.,.,56*
O=C(NC1CCCC1)C(c1ccccn1)N(C(=O)c1csnn1)C1CC1 (stereo not given),-11,11,32,86*
Cn1cnnc1SCC(=O)Nc1sc2c(c1C#N)CCCCC2,-2,2,0,32*
Cn1c(=O)c2c(nc(NCc3cccnc3)n2Cc2ccc(Cl)cc2)n(C)c1=O,-13,13,-6,8
O=C(O)c1cc(S(=O)(=O)O)ccc1O,8,-8,8,55*
O=C(/C=C/c1ccccc1)NC(NC(=S)Nc1cccc(O)c1)C(Cl)(Cl)Cl (stereo not given),.,.,.,13
NC(=O)C1(N2CCCCC2)CCN(CC(=O)Nc2ccccc2Sc2ccccc2)CC1,7,-7,14,11
O=C(O)c1ccc(CS(=O)(=O)c2cccc(C(F)(F)F)c2)o1,-1,1,-1,25
COc1cc(NC(=O)c2cccc(Cl)c2)c(OC)cc1NC(=O)CN1CCOCC1,21,-21,-24,73*
COc1cccc(CNC(=O)c2cc3oc4ccccc4c3n2C)c1OC,-4,4,-4,72*
CN(C1CCCCC1)S(=O)(=O)c1ccc(-n2cnnn2)cc1,-50,50*,-21,6
